Screening data (PubChem BioAssay)
Rows were chosen to be rich in hits. Some 3.3% of all compounds tested hit in one or more screens of this group.
Sm TGR block = blocks Schistosoma mansoni thioredoxin glutathione reductase; Q962Y6; purified TGR, DTNB reduction, TNB absorbance 405 nm; Potency, µM (highest dose often 114 µM), actives largely listed as inhibitors; 3% of 360,000 active; note: nearly all actives have a fitted effect of over 60% in size
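Kinetic colorimetric format: TGR-catalysed, NADPH-driven DTNB reduction monitored via TNB absorbance. Enzyme dispensed at 20 nM; compound exposure 15 min at room temperature before reaction start.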
AmpC inh no detg = inhibitors of E. coli AmpC beta-lactamase without detergent; 0.52% of 330,000 active; AmpC nitrocefin hydrolysis, absorbance 480 nm, 0.0001% Triton; P00811; Potency, µM (series often up to 57.1 µM), usual class: inhibitors; note: nearly all actives have a fitted effect of over 20% in size
Target sequence (P00811 whole entry, looked up): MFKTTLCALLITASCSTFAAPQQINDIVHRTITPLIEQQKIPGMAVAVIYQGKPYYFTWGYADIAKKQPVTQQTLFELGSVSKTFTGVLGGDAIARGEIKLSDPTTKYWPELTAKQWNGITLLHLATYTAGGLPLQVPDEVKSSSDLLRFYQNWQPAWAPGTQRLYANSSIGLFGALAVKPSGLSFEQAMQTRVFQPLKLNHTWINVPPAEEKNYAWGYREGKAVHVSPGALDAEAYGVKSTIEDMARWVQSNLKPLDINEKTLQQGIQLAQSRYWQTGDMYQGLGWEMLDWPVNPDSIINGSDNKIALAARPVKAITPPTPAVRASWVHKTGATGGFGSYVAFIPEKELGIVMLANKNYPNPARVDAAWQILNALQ
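20 mM phosphate pH 7.0 + 0.01% (detergent screen) or 0.0001% Triton X-100; 5.3 nM AmpC reagent; cpd preinc 15 min RT; nitrocefin (800 uM stock) to start; A480 q20 s × 4 min; Activity was normalised to no-enzyme and no-compound control wells.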
AmpC detergent = inhibitors of E. coli AmpC beta-lactamase with detergent; P00811; AmpC hydrolysis of nitrocefin, absorbance 480 nm, 0.01% Triton; Potency, µM (doses to about 114 µM), most hits filed as inhibitors; 0.041% of 370,000 active; note: nearly all actives have a fitted effect of over 25% in size
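20 mM phosphate pH 7.0 + 0.01% (detergent screen) or 0.0001% Triton X-100; 5.3 nM AmpC reagent; cpd preinc 15 min RT; nitrocefin (800 uM stock) to start; A480 q20 s × 4 min; Activity was normalised to no-enzyme and no-compound control wells.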
Of the large screens only hits and unclear results are named; the others gave an inactive call. Calls come from the whole dose curve; as a rule, active = well fitted curve in the direction sought with a large enough effect; inconclusive = small, poorly fitted or top-dose-only effect, or another doubt; inactive = no such curve, though single readings can be large; an effect the other way counts as inactive or inconclusive.

NS(=O)(=O)c1ccc(CCNS(=O)(=O)Cc2ccc(Cl)cc2)cc1	none
Cc1ccc2[nH]c(=O)c(C(c3nnnn3CC3CCCO3)N3CCOCC3)cc2c1 (stereo unspecified)	none
CC(=O)c1ccc(S(=O)(=O)NCC(=O)N2CCN(C/C=C/c3ccccc3)CC2)cc1	Sm TGR block 7.9µM
O=C1CC(c2ccco2)CC(O)=C1C=Nc1cc(Cl)cc(Cl)c1 (stereo unspecified)	Sm TGR block 17.8µM
Cc1nc(NC(=O)c2c(-c3ccccc3Cl)noc2C)sc1C	none
CC(OC(=O)c1ccc(Cl)c(S(=O)(=O)N2CCOCC2)c1)C(=O)Nc1ccc(S(N)(=O)=O)cc1 (stereo unspecified)	none
CC(C)(C)c1ccc(C(=O)NNc2cc(N3CCOCC3)nc(N3CCOCC3)n2)cc1	none
O=C(COc1ccc(Br)cc1)Nc1ccc(CN2CCOCC2)cc1	AmpC detergent inconclusive
CCOc1cc(C(=O)Nc2cc3c(cc2N2CCCC2)n(C)c(=O)c(=O)n3C)cc(OCC)c1OCC	Sm TGR block 50µM (no result: AmpC inh no detg)
OC1=C(O)c2nc3cc(F)ccc3nc21	Sm TGR block 13µM
Cc1ccc(NC(=S)Nc2ccc3[nH]c(=O)[nH]c3c2)cc1C	none
COc1ccc(-c2nnc(SCc3nc4ccccc4c(=O)[nH]3)o2)cc1	none
Cc1ccc(N2C(=O)CC(N3CCN(c4ccc(F)cc4)CC3)C2=O)c(C)c1 (stereo unspecified)	none
CC(C)NC(=O)[C@H]1N2C(=O)c3ccccc3C2SC1(C)C (stereo partly specified)	none
CCCCCc1nnc(NC(=O)NS(=O)(=O)c2ccc(C)cc2)s1	none
CN(Cc1cccs1)C(=O)c1cccc(S(=O)(=O)N2CCCCCC2)c1	none
Cc1cn2c(=O)cc(COc3cccc(NC(=O)c4ccccc4C)c3)nc2s1	none (no result: AmpC inh no detg)
O=S(=O)(c1ccc2c(c1)OCCCO2)N1CCNCC1	AmpC detergent inconclusive
Cc1ccc(-c2nc3cnccn3c2Nc2c(C)cccc2C)o1	Sm TGR block 14µM
COc1ccc(C(=O)Nc2cc(C)c3c(=O)oc4ccccc4c3n2)cc1	AmpC inh no detg 8.91µM, AmpC detergent inconclusive
Cc1nc(CC(=O)Nc2cccc(C)c2C)cs1	none (no result: AmpC inh no detg)
CCOc1ccc(/C=N/NC(=O)c2ccccc2O)cc1CN1CC2CC(C1)c1cccc(=O)n1C2 (stereo unspecified)	none
c1cc2c(cc1C1CCCN1)OCCCO2 (stereo unspecified)	Sm TGR block inconclusive, AmpC inh no detg 0.22µM
COc1ccc(CNC(=O)CSc2ccc(Br)cc2)cc1OC	none
CC1CC(C)CN(c2cc(N(C)CCO)c([N+](=O)[O-])c3nonc23)C1 (stereo unspecified)	none
CCN(CC)S(=O)(=O)c1cc(C(=O)OCC(=O)NC(=O)c2cccn2C)ccc1C	AmpC detergent inconclusive
Cc1oc(=O)c(NC(=O)c2cccc(Cl)c2)cc1C(=O)c1ccccc1	Sm TGR block 4.47µM
Cc1ccccc1C(=O)NC(=S)Nc1ccc(N2CCOCC2)cc1	Sm TGR block inconclusive
CC(=O)N(CCc1ccccc1)Cc1cc2ccc(C)c(C)c2[nH]c1=O	none
CS(=O)(=O)N1CCN(Cc2ccc(C(F)(F)F)cc2)CC1	none
Cc1ccc(NC(=O)OCc2ccccc2S(C)=O)cc1 (stereo unspecified)	AmpC detergent inconclusive
C(=N\Nc1ccc2nncn2n1)/c1ccco1	none
COc1cccc(NC(=O)Cn2c(=O)n(Cc3ccc(C(=O)NCc4ccc5c(c4)OCO5)cc3)c(=O)c3ccccc32)c1	none (no result: AmpC inh no detg)
CC(C)C(=O)C1=Cc2cc([N+](=O)[O-])ccc2OC1N1CCOCC1 (stereo unspecified)	AmpC detergent inconclusive
CCN(CC)S(=O)(=O)c1nnc(NC(=O)c2ccco2)s1	none
O=c1[nH]c(=S)[nH]c(O)c1C(c1ccccn1)c1c(O)[nH]c(=S)[nH]c1=O	none
CCCOc1ccc(C(=O)Nc2cc3c(cc2N2CCCCC2)n(C)c(=O)n3C)cc1	none (no result: AmpC inh no detg)
FC(F)(F)c1ccc(C2[C@H]3CN(Cc4ccc(-c5ccccc5)cc4)[C@H](c4ccccc4)C34CC2(c2cccnc2)C4)cc1 (stereo partly specified)	none
S=c1[nH]nc(-c2cccc(Cl)c2)n1/N=C/c1ccco1	Sm TGR block 40µM
COc1ccc(N=Nc2n(C)c3ccccc3[n+]2C)cc1	Sm TGR block 5µM
COc1ccc(-c2cc(=O)n3[nH]cnc3n2)cc1	none (no result: AmpC inh no detg)
Cc1cc(NC(=O)C(C)SCC(=O)Nc2cc(C(F)(F)F)ccc2N2CCCCC2)no1 (stereo unspecified)	AmpC inh no detg 32µM
COc1cc2c(cc1OC)CN(C1CCC(C)CC1)CC2 (stereo unspecified)	none
O=C(NCC(c1cccs1)S(=O)(=O)c1cccs1)c1ccc(Cl)cc1 (stereo unspecified)	Sm TGR block 25µM (no result: AmpC inh no detg)
CC1CCCC(NC(=O)COC(=O)c2ccc3ncsc3c2)C1C (stereo unspecified)	none
O=C(c1ccco1)N1CCN(C2CC(=O)N(c3ccc(F)c(Cl)c3)C2=O)CC1 (stereo unspecified)	Sm TGR block 20µM
